The values that follow come from PubChem BioAssay (NCATS).

Records with an inconclusive call do not appear. A call without a number means that no potency is given here. Values without a mark were called inactive. Calls of active or inactive are those of the source. Calls follow the shape of the dose curve; as a rule, active = well fitted inhibition curve with a large enough effect; inconclusive = small, poorly fitted or top-dose-only effect; inactive = no such curve, though single readings can be large or run the other way.

In the first test the test system is Zika virus NS2B-NS3 protease (unlinked complex). Briefly: Primary screen GU Rhodamine qHTS for Zika virus inhibitors: Unlinked NS2B-NS3 protease assay (AID 1347159). Also: nearly all actives have a fitted effect of over 60% in size. The conditions noted are these: Recombinant ZIKV NS2B-NS3 protease, Rhodamine110 substrate fluorescence; series mostly up to 107 µM. In outline:
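Noncovalent NS2B hydrophilic domain–NS3 protease domain complex (25 nM) preincubated 15 min at room temperature with compounds (up to 114 microM) in 10 mM Tris-HCl pH 8.0, 0.01% Tween 20; 1.5 microM Rhodamine110 substrate added, fluorescence change over 15 min fitted to Hill equation.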
(Quantitative high-throughput screening tests each substance at several concentrations.)
With `C=CC(C)(CC/C=C(\C)C(=O)OC)OC1OC(COC(=O)CC(C)(O)CC(=O)O)C(OC2OC(CO)C(O)C(O)C2O)C(O)C1O` (centres undefined), the Potency entry is “inactive”.
Turning to `COc1c(Nc2ncc(Cl)c(N[C@H]3[C@@H](C(N)=O)[C@@H]4C=C[C@H]3C4)n2)ccc2c1CC[C@@H](N1CCOCC1)CC2`, the Potency result is “inactive”.
On to `COC(=O)Cc1cc2c(c([N+](=O)[O-])c1)N(C(=O)CC[C@H](N)C(=O)O)CC2`, for which the Potency entry is “inactive”.
As to `COC(=O)C[C@H]1C(C)(C)[C@H](OC(C)=O)C2CC3=C4CC(=O)O[C@@H](c5ccoc5)[C@]4(C)CCC3[C@@]1(C)C2=O` (some centres undefined), the Potency result is “inactive”.
`CC(Nc1ncnc2nc[nH]c12)c1cc2cccc(Cl)c2c(=O)n1-c1ccccc1` (centres undefined): the Potency entry is “inactive”.
Take `C=C[C@H]1[C@H](O[C@@H]2O[C@H](CO)[C@@H](O)[C@H](O)[C@H]2O)OC=C(C(=O)OC)[C@H]1CC(=O)O`: the Potency result was “inactive”.
As to `Oc1ccc(CNc2ccccc2F)c2cccnc12`, the Potency result is “inactive”.
The same measure, in the same setting: the result for `COc1cc(-c2ncn(/C=C\C(=O)OC(C)C)n2)cc(C(F)(F)F)c1` reads “inactive”; that for `CC1(C)C=CN2C(=O)C3=CCCN3C(=O)[C@@H]2C[C@@]12Nc1ccccc1C2=O`, “inactive”; that for `CCS(=O)(=O)N1CCN(c2ccc(Nc3ncc(C(N)=O)c(NC4CC4)n3)cc2)CC1`, “inactive”.
On to `CC1=C(CO)C(=O)O[C@@H]([C@@H](C)[C@H]2CC[C@H]3[C@@H]4C[C@H]5O[C@]56[C@@H](O)C=CC(=O)[C@]6(C)[C@H]4CC[C@]23C)C1`, for which the Potency entry was “inactive”.
The same measure, in the same setting: the result for `CC(C)=CC/C=C(\C)[C@H]1CC[C@]2(C)[C@@H]1[C@H](O)C[C@@H]1[C@@]3(C)CC[C@H](O)C(C)(C)[C@@H]3[C@@H](O[C@@H]3O[C@H](CO)[C@@H](O)[C@H](O)[C@H]3O)C[C@]12C` reads “inactive”.

In another test the test system is Zika virus NS2B-NS3 protease (linked construct). Briefly: Primary screen NINDS Rhodamine qHTS for Zika virus inhibitors (AID 1347160). Also: nearly all actives have a fitted effect of over 55% in size. The conditions noted are these: purified NS2B-NS3 protease, Rhodamine110 substrate fluorescence; series mostly up to 57.1 µM. The method in brief: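 Purified linked NS2B-NS3 protease (NS2B hydrophilic domain joined to NS3 protease by flexible linker), 25 nM in 10 mM Tris-HCl pH 8.0, 0.01% Tween 20. Compounds titrated, 15 min preincubation at room temperature; 1.5 microM Rhodamine110 substrate, FITC fluorescence change over 15 min.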
On to `OCCc1ccc(O[C@@H]2O[C@H](CO)[C@@H](O)[C@H](O)[C@H]2O)cc1`, for which the Potency result was “inactive”.
As for `COc1ccc(N(C)c2nc(C)nc3ccccc23)cc1`, the Potency entry is “inactive”.
The same measure, in the same setting: the result for `Cc1nc(C)c(-c2ccc(C3CCC(CC(=O)O)CC3)cc2)nc1C(N)=O` (centres undefined) reads “inactive”; that for `CC(=O)C1=C(C)N(c2cccc(C(F)(F)F)c2)C(=O)N[C@H]1c1ccc(C#N)nc1`, “inactive”.
For the compound `O=C(NCc1ccc(S(=O)(=O)c2cc(F)cc(F)c2)cc1)c1ccc2nccn2c1`, the Potency result is “inactive”.
For `COc1ccc(-c2nc(-c3ccc(-c4cccc(Cl)c4)o3)[nH]c2-c2ccc(OC)cc2)cc1`, the Potency result is “inactive”.
With `C=CC(C)(C)c1[nH]c2cc3c(cc2c1CC1NC(=O)C2=CCCN2C1=O)C=CC(C)(C)O3` (centres undefined), the Potency entry is “inactive”.
The same measure, in the same setting: the result for `COc1cc(C2Oc3c(OC)cc(CCCO)cc3C2CO)ccc1O[C@H]1O[C@H](C)[C@@H](O)[C@H](O)[C@@H]1O` (some centres undefined) reads “inactive”.
On the same count and under the same terms, the result for `CC(C)c1nc(-c2ccc(NC(=O)Nc3cccc(C(F)(F)F)c3)c3ccccc23)c2c(N)nccn12` reads “inactive”; that for `CCOCc1nc2c(N)nc3ccccc3c2n1CC(C)(C)O`, “inactive”; that for `CC1=C(COC2OC(CO)C(O)C(O)C2O)C(C(CO)C(=O)O)CC1` (centres undefined), “inactive”.
Take `C=C(C(=O)OC)C1C(O)CC2(C)C(O)CCC(=O)C2C1O` (centres undefined): the Potency entry is “inactive”.
In the case of `CC(=O)C=C=C1C(C)(C)CC(O[C@@H]2O[C@H](CO)[C@@H](O)[C@H](O)[C@H]2O)CC1(C)O` (some centres undefined), the Potency entry was “inactive”.
In the case of `CC(C(O)/C=C/C(C)(C)O)C1CCC2(C)C3C(=O)C=C4C(CCC(O)C4(C)C)C3(C)CCC12C` (centres undefined), the Potency entry was “inactive”.
Same read-out and setting: the result for `CC(C)(O[C@@H]1O[C@H](CO)[C@@H](O)[C@H](O)[C@H]1O)C(OC(=O)/C=C\c1ccc(O)cc1)C(=O)OCc1ccc(O[C@@H]2O[C@H](CO)[C@@H](O)[C@H](O)[C@H]2O)cc1` (some centres undefined) reads “inactive”.
On to `CCN1CCN(Cc2ccc(NC(=O)c3ccc(C)c(NC(=O)c4cncc(-c5cccs5)c4)c3)cc2C(F)(F)F)CC1`, for which the Potency entry was “inactive”.
`COc1cc2c(cc1OC)N1C(=O)C[C@]34C=CCN5CC[C@@H]2[C@@H](CC3)[C@]514`: the Potency entry was “inactive”.
Take `NC1CCC(Nc2cc(-c3cccc(NCc4cccc(F)c4)n3)c(Cl)cn2)CC1` (centres undefined): the Potency entry is “inactive”.
Take `CO/N=C(/C(=O)N[C@@H]1C(=O)N2C(C(=O)O)=C(Cn3ccc(=N)n3CCO)CS[C@H]12)c1csc(N)n1`: the Potency result was “inactive”.
Same read-out and setting: the value for `C=C1C(=O)O[C@H]2[C@H]1CC/C(C)=C/CC[C@@]1(C)O[C@@H]21` was “inactive”.
Still for that read-out and setting: the result for `CC[C@H](NC(=O)[C@H](CS(=O)(=O)CC1CC1)N[C@@H](c1ccc(F)cc1)C(F)(F)F)C(=O)C(=O)NC1CC1` reads “inactive”.
Turning to `C[C@@H]1O[C@@H](O[C@H]2[C@H](O[C@H]3[C@H](O[C@H]4CC[C@@]5(C)C(CC[C@]6(C)C5CC=C5[C@@H]7CC(C)(C)CC[C@]7(C(=O)O[C@@H]7O[C@H](CO)[C@@H](O[C@@H]8O[C@@H](C)[C@H](O)[C@@H](O)[C@H]8O)[C@H](O)[C@H]7O)CC[C@]56C)C4(C)C)OC[C@H](O)[C@@H]3O)O[C@H](CO)[C@@H](O)[C@@H]2O)[C@H](O)[C@H](O)[C@H]1O` (some centres undefined), the activity change, negative = inhibition was 35.2% [at 10.7 µM].
